We go through 54 compounds from ChEMBL document CHEMBL4513216, “Probing the Open Global Health Chemical Diversity Library for Multistage-Active Starting Points for Next-Generation Antimalarials” (ACS Infect Dis, 2020).

About 8,600 (12%) of roughly 69,000 compounds showed an effect of 50% or more. The list comes from a sample in which strong results are over-represented; it also holds similar structures and randomly drawn compounds.

The test system of the experiment is Plasmodium berghei. The experiment in a line: Screen against P. berghei liver stage (PbLuc), transformed with Luciferase, at 10uM. Format: functional, HepG2. The settings on record: tested at 10 uM.
With `CC(C)N1CCO[C@H]2CN(C(=O)c3ccsc3)C[C@H]21`, the INHIBITION is given as -5.05%.

In the case of `Cc1nnsc1C(=O)N1CC[C@H](c2ccccc2)[C@@H]2[C@H]1CCCCN2C`, the INHIBITION is recorded as 70.1%.

Consider `c1cncc(CN(Cc2ccc(-n3ccnc3)cc2)CC2CCCO2)c1` (centres undefined), for which the INHIBITION is reported as 23.2%.

As to `N#Cc1ccccc1OCCN1CCC(N2CCNC2=O)CC1`, the INHIBITION is on record as 24%.

Regarding `Cc1ccnc(C(NC(=O)c2oc(C)nc2C)C2CC2)n1` (centres undefined), the INHIBITION is listed as 38.5%.

`CC(=O)NS(=O)(=O)c1ccc(F)c(C(F)(F)F)c1`: the INHIBITION is on record as 54.7%.

Consider `CCc1nc(C)c(C(=O)NCCN2CCCC2)s1`, for which the INHIBITION is given as -19.9%.

On to `O=C(Cc1c(F)cccc1Cl)Nc1cc(N2CCCC2)ncn1`, for which the INHIBITION came to -27.8%.

For `CNc1nc(CNC(=O)Nc2ccc(SC)c(F)c2)cs1`, the INHIBITION is on record as -4.35%.

For `CC(C)(C)C(=O)NCCn1ccc(-c2ccccn2)n1`, the INHIBITION is -43.7%.

Consider `CN(C)C(CNC(=O)NCCS(C)(=O)=O)c1ccco1` (centres undefined), for which the INHIBITION was -18.3%.

With `CC(NC(=O)NCCCN(C)S(C)(=O)=O)c1ccc(Cl)cc1` (centres undefined), the INHIBITION came to 62.6%.

For the compound `CN(C)CCN(Cc1ccccn1)C(=O)Nc1cccc(F)c1`, the INHIBITION was 18.9%.

`c1cncc(COCC2C[C@@H]3OCCN(Cc4cccnc4)[C@H]3C2)c1` (some centres undefined): the INHIBITION is reported as 23.6%.

As for `COCCN(C)C[C@@H]1CN(C(=O)c2cccc(C(F)(F)F)c2)C[C@@H]1CO`, the INHIBITION is 23.5%.

On to `CN(Cc1ccccn1)C(=O)c1nn(C)c2c1CCN(CC1CC1)C2`, for which the INHIBITION is on record as 48.2%.

As to `CCn1cnnc1CNC(=O)NCC(C(C)C)N1CCC(C)CC1` (centres undefined), the INHIBITION is 37.1%.

With `Cn1nccc1C1CCN(Cc2ccn(-c3ccccc3)n2)CC1`, the INHIBITION amounted to 74.2%.

On to `CC(C)Cc1cc(C(=O)NCCc2ccc(S(C)(=O)=O)cc2)[nH]n1`, for which the INHIBITION is reported as 8.69%.

As to `Cn1nc(C2CCN(C(=O)Cc3cccc(F)c3)CC2)c2cccnc21`, the INHIBITION is 46.6%.

As to `Cc1nc2cc(CNC(=O)C3CC(=O)N(CCN(C)C)C3)ccc2n1C` (centres undefined), the INHIBITION worked out at -4.35%.

On to `OCc1cc2ccccc2nc1NCC1CC1`, for which the INHIBITION was 59.1%.

With `CC(NCc1ccncc1)c1cc2c(cc1Br)OCCO2` (centres undefined), the INHIBITION worked out at 53.9%.

Regarding `COCC1(C(=O)N[C@H]2CN(c3ccnc(C)c3)C[C@@H]2C2CC2)CCC1`, the INHIBITION worked out at 51.3%.

In the case of `CC(C)(CO)Nc1c(NCc2ccncc2)c(=O)c1=O`, the INHIBITION came out at 32.8%.

As to `COCCC(=O)N1C[C@@H](c2cccc(OC)c2)[C@@]2(CCCCC(=O)N2)C1`, the INHIBITION amounted to 3.48%.

For `O=C(c1cnns1)N1CCN(Cc2ccc(F)cc2Cl)CC1`, the INHIBITION worked out at -18.2%.

Take `Fc1ccccc1OCCN1CCCCC1Cn1cncn1` (centres undefined): the INHIBITION is reported as -29.1%.

As for `COCCNC(=O)[C@@H]1CN(c2cc(OC)ncn2)C[C@H]2OCC[C@H]21`, the INHIBITION is listed as 24.9%.

In the case of `CN(C)C(=O)c1cn[nH]c1C1CCCN1Cc1c[nH]cn1` (centres undefined), the INHIBITION came to 18.4%.

Take `CCNc1ncc(C(=O)NCCc2csc(-c3ncccn3)n2)cn1`: the INHIBITION was determined as 56.6%.

On to `CC1(C)CC(n2cc3nc(N4CCCC4)[nH]cc-3c2=O)CC(C)(C)N1`, for which the INHIBITION is on record as 64.8%.

As to `Nc1nc2c(c(=O)[nH]1)CCN(C(=O)c1ccccc1N1CCCC1)C2`, the INHIBITION was 8.24%.

Take `CCc1nc(CN2CCCN(C(=O)CC(C)OC)CC2)cs1` (centres undefined): the INHIBITION was 43.3%.

As for `CCc1nnc2n1CC(CNCc1nc(C)c(C)o1)CC2` (centres undefined), the INHIBITION came out at -8.22%.

With `Cc1cn2nc(N3CCCC3Cn3cccn3)sc2n1` (centres undefined), the INHIBITION is -12.1%.

For `O=C1NCC2(CCCN(Cc3ccc(Cl)s3)C2)Oc2ccccc21` (centres undefined), the INHIBITION was 43.7%.

Regarding `Cc1cnc(CN(C)C2CCN(CC(=O)Nc3nncs3)C2)o1` (centres undefined), the INHIBITION was 20.9%.

For `OCc1cnc(Nc2ccccc2)nc1`, the INHIBITION was determined as -7.27%.

For `OCC1CCCN1c1cc(NCc2cccs2)ncn1` (centres undefined), the INHIBITION is 31.3%.

For `O=c1oc(-c2ccc(F)cc2)nn1CC1CCCCO1` (centres undefined), the INHIBITION came out at 59.3%.

For the compound `Fc1cccc(CNCC2OCCc3cn(CC4CCOCC4)nc32)c1` (centres undefined), the INHIBITION is on record as 68.4%.

As to `Cn1cnnc1-c1ccnc(NCc2ccccc2)c1`, the INHIBITION is 57.7%.

On to `CN(C)C(=O)N1CCN(C(=O)c2ccc(Cl)cc2)CC2(CNC(=O)C2)C1` (centres undefined), for which the INHIBITION is given as 21.7%.

In the case of `CN(C)C[C@H]1CC[C@@H](Cc2ccc3c(cnn3C)c2)O1`, the INHIBITION stood at 32.4%.

Take `COc1cc(F)c(NC(=O)N(C)CCNC(=O)N(C)C)cc1F`: the INHIBITION came to 36.3%.

Consider `Cc1noc(C)c1CN1CC[C@H]2C[C@H](c3ccncn3)O[C@@H]2C1`, for which the INHIBITION is 34.6%.

On to `CC(=O)N(Cc1ncc(C)o1)C1CCN(CCn2cccn2)C1` (centres undefined), for which the INHIBITION is recorded as 40.8%.

With `O=C(CCC1CCN(C2CSCCSC2)CC1)NCC1CCCO1` (centres undefined), the INHIBITION is on record as 34.9%.

In the case of `CCCn1nc2c(cc1=O)CN(c1ncnc3sccc13)CC2`, the INHIBITION amounted to 96.2%.

Turning to `CCN(CC)C(=O)[C@@H]1C[C@H](n2cc(-c3cccc(OC)c3)nn2)CN1`, the INHIBITION was 16.9%.

On to `CCNc1cc2c(nn1)CCN(C(=O)c1ccc(-n3cccn3)nc1)C2`, for which the INHIBITION is reported as -5.26%.

Regarding `CCO[C@H]1C[C@@H](O)C12CCN(C1CCN(c3ccccc3)CC1)CC2`, the INHIBITION is recorded as 25.8%.

Consider `Cc1ccc(-n2c(O)cc(C)c(C#N)c2=O)c(C)c1`, for which the INHIBITION was -8.66%.
